Results with a measured potency or affinity are listed apart. Calls of active or inactive are those of the source.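 The calls were made as follows: active = a dose-response curve fit returns a half-maximal inhibitory concentration, extrapolated values included; inactive = the fit returns no such concentration.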
Each compound was assayed against HMG-CoA reductase [Enterococcus faecalis] (UniProt Q9FD70) (assay: inhibitors of E. faecalis class II HMGR, confirmation, biochemical, Enterococcus faecalis (AID 1233)). Settings: purified E. faecalis HMGR, NADPH absorbance 340 nm kinetics; series mostly up to 100 µM.

outcome, inactive:
O=S(=O)(NCC1CCCO1)c1ccc2c(c1)OCCO2 (configuration not stated), CN(C)c1ccc(N=C/C=C2\N(C)c3ccccc3C2(C)C)cc1, CCOC(=O)c1ccc(N(C(=O)c2cnccn2)C(C(=O)NC2CCCCC2)c2cn(C)nc2C)cc1 (configuration not stated), CC[n+]1c(C)n(-c2ccccc2)c2ccc(C(=O)OC)cc21, CC(=O)NC(Cc1cccc(F)c1)C(=O)NC1CCN(c2ncccc2[N+](=O)[O-])CC1 (configuration not stated), Cc1ccc2nc(-c3cc(N)cc(N)c3)oc2c1, COc1ccc(CN2CCN(CCC(C)C)C(CCO)C2)cc1Cn1cccn1 (configuration not stated), CN(Cc1ccccc1)c1nc(N)nc(Cl)c1C=O, Cc1[nH][nH]c(=O)c1C(c1c(C)[nH][nH]c1=O)c1cn(Cc2ccc(Cl)c(Cl)c2)c2ccccc12, CN(C)CCNC(=O)c1ccc(COc2ccc(Cl)cc2Cl)cc1, COc1ccc(NCc2nnc(SCCN3CCCCC3)n2-c2ccc(C)cc2)cc1, CCc1c(C)nc2c(C#N)c(C)[nH]n2c1=O, Cc1ccccc1Nc1nc(N)nc(CN2CCN(Cc3ccc4c(c3)OCO4)CC2)n1, CC1CCCC(NC(=O)CN(C)S(=O)(=O)c2cnc[nH]2)C1C (configuration not stated), CCCCC(=O)Nc1cc(OCC)c(NC(=S)NC)cc1OCC, COCCNC(=O)C1c2cc(OC)c(OC)cc2C(=O)N(C)C1c1cccnc1 (configuration not stated), COc1cccc(Nc2nc(C)cc(C)c2C#N)c1, O=C(NCC1CCCO1)C(c1cccs1)N(Cc1cccs1)C(=O)Cn1nnc(-c2cccs2)n1 (configuration not stated), O=C(O)CCC(=O)NNC(=O)c1ccc(Br)cc1, CCOC(=O)c1sc(NC(=O)CSc2n[nH]c(CC)n2)nc1C, COc1ccc(C(=O)/C=C/c2ccc(N3CCCCC3)c([N+](=O)[O-])c2)c(OC)c1, CC(C)OC(=O)CC(NC(=O)OC(C)(C)C)c1ccccc1 (configuration not stated), O=C(NCC(=O)N(Cc1cccs1)C(C(=O)NC1CCCC1)c1ccncc1)c1ccco1 (configuration not stated), CN(C)c1ccc2c3c(ccc(N(C)C)c13)COC2, CCN(CC)S(=O)(=O)c1cccc(C(=O)Nc2cc(C)cc(C)c2)c1, CN(C)S(=O)(=O)N1CCN(S(=O)(=O)N2CCOCC2)CC1, COc1ccc(NC(=O)c2ccc3c(c2)n(C)c(=O)n3C)cc1, Cn1nc([N+](=O)[O-])nc1Sc1nnnn1-c1ccc(C(=O)O)cc1, O=C(Cn1cc(C(=O)C(F)(F)F)c2ccccc21)N1CCOCC1, Nc1ccc(C(=O)Nc2ccc(OC(F)(F)C(F)F)c(NC(=O)c3ccc(N)cc3)c2)cc1, O=C(O)c1cc(CN2CCOCC2)oc1-c1ccccc1, Cc1cc(SCn2nnc3ccccc3c2=O)nc2ccccc12, CCN(CC)CCNC(=O)C(=O)NCC1OCCN1C(=O)c1ccc2c(c1)OCO2 (configuration not stated), NC(=O)c1ccc2nc(NC(=O)c3ccc(N)cc3)sc2c1, CCN(CC)S(=O)(=O)c1cccc(C(=O)N[C@H](C(=O)Nc2nc3ccccc3s2)C(C)C)c1, O=C(O)CCCCCCC1C(=O)NC(=O)N1CCC(O)C1CCCCC1 (configuration not stated), CCCn1c(SCC(=O)N2CC(=O)Nc3ccccc32)nc2ccccc21
